From PubChem BioAssay (Tox21)
Records with an inconclusive call do not appear. The source made the active and inactive calls. Unless noted, the call rests on the fitted dose curve.

Columns and labels:
[1] = Nuclear factor erythroid 2-related factor 2/antioxidant responsive element (Nrf2/ARE) small molecule agonists: qHTS cell viability counter screen in human keratinocytes (AID 1919968; active means well fitted curve in the direction sought with a large enough effect in the repeat runs; an effect the other way counts as inactive or inconclusive; further: nearly all actives have a fitted effect of over 55% in size)
Method in brief: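 Seed 1,500 KeratinoSens cells per well, then incubate 5 h at 37 C/5% CO2. Add compounds in DMSO and incubate 23 h. Add CellTiter-Fluor, wait 1 h and read fluorescence.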

[2] = Nuclear factor erythroid 2-related factor 2/antioxidant responsive element (Nrf2/ARE) small molecule agonists: luciferase reporter gene qHTS assay in human keratinocytes (AID 1919969); further: nearly all actives have a fitted effect of over 35% in size; further: potency means the concentration at half of the fitted maximal effect
[3] = target: Gonadotropin-releasing hormone receptor (Homo sapiens) (UniProt P30968); assay: Human gonadotropin-releasing hormone receptor (GnRHR) small molecule agonists, calcium flux assay in GnRHR-HEK293 cells (AID 1920063); further: nearly all actives have a fitted effect of over 35% in size
Method in brief: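 Cells: HEK293 stably expressing human GnRHR. Steps: overnight (18 h) culture, 1 h calcium dye loading at 37 C, compound addition, kinetic fluorescence read at 480/540 nm. Each compound tested at 15 concentrations in triplicate.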

[4] = target: KiSS-1 receptor (Homo sapiens) (UniProt Q969F8); assay: Human kisspeptin (KISS1R) small molecule agonists, calcium flux assay in KISS1R-HEK293 cells (AID 1920064; active means well fitted curve in the direction sought with a large enough effect in the repeat runs; an effect the other way counts as inactive or inconclusive)
Method in brief: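 Cells plated and incubated 18 h; dye added, 1 h at 37 C; compounds in DMSO pinned in; signal read at 480/540 nm every second for 3 min. Each compound tested at 15 concentrations in triplicate.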

[5] = G protein-coupled receptor (GPCR) small molecule agonists, calcium flux assay: HEK293 wild type cell line counter screen (AID 1920065)
Method in brief: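 Counter-screen of the Tox21 10K library for non-specific calcium release: dye-loaded cells received compounds in DMSO and were monitored by kinetic fluorescence (480/540 nm, 3 min). Fifteen concentrations, run in triplicate.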

[6] = p53 small molecule agonists, cell-based qHTS assay with rat liver microsomes (AID 1963578)
Method in brief: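 With rat liver microsomes and NADPH present (0.5 mg/mL final each), p53RE-bla cells are treated with compound for 16 h at 37 C. LiveBLAzer detection mixture is then applied for 2 h at room temperature in the dark.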

[7] = p53 small molecule agonists, cell-based qHTS assay with human liver microsomes: qHTS cell viability counter screen (AID 1963579); further: nearly all actives have a fitted effect of over 45% in size
Method in brief: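 In this multiplexed counter screen, the reporter plates were subsequently treated with CellTiter-Glo so that cell viability, reflected by luminescence, could be recorded for p53RE-bla cells dosed 16 h with compounds under microsomal activation (HLM and NADPH).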

[8] = p53 small molecule agonists, cell-based qHTS assay with rat liver microsomes: qHTS cell viability counter screen (AID 1963580); further: nearly all actives have a fitted effect of over 45% in size
Method in brief: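 Intracellular ATP, by CellTiter-Glo luminescence, defines viability. HCT-116 p53RE-bla cells, 4,000 per well, were compound-treated in the presence of rat liver microsomes and NADPH for 16 h at 37 C.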

[9] = p53 small molecule agonists, cell-based qHTS assay: qHTS cell viability counter screen (AID 1963581); further: nearly all actives have a fitted effect of over 45% in size
Method in brief: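 Cells: HCT-116 with p53 response element-driven beta-lactamase. Treatment: 16 h, 37 C, compounds in DMSO. Read: CellTiter-Glo luminescence after 30 min RT.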

[10] = p53 small molecule agonists, cell-based qHTS assay (AID 1963582; active means well fitted activation curve with a large enough effect in the signal ratio in the repeat runs, not every such curve was filed as active; the % refers to the signal ratio)
Method in brief: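 Quantitative HTS in p53RE-bla cells: after a 5 h settling period, compounds delivered in DMSO were left on cells for 16 h at 37 C, and reporter induction was measured as fluorescence following 2 h substrate loading.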

[11] = target: 5-hydroxytryptamine receptor 2A (Homo sapiens) (UniProt P28223); assay: 5-hydroxytryptamine receptor 2A (HTR2A) small molecule antagonists, cell-based qHTS assay (AID 1963586); further: nearly all actives have a fitted effect of over 45% in size
Method in brief: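 Antagonist-mode intracellular calcium assay: DOI (4 nM) added after 5 min compound pre-incubation at room temperature to dye-loaded HTR2A-CHO cells. Fluorescence followed for 3 min, sampled every second.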

[12] = target: Muscarinic acetylcholine receptor M1 (Homo sapiens) (UniProt P11229); assay: Cholinergic receptor muscarinic 1 (CHRM1) small molecule antagonists, cell-based qHTS assay (AID 1963588); further: nearly all actives have a fitted effect of over 40% in size; further: potency means the concentration at half of the fitted maximal effect
Method in brief: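 CHRM1-CHO calcium-flux assay, antagonist mode. Cells were seeded 18 h, dye-loaded 1 h at 37 C and given compound for 5 min at RT, then acetylcholine was added at 50nM. FDSS fluorescence was read 3 min; 15 concentrations, three runs.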

[13] = target: Muscarinic acetylcholine receptor M1 (Homo sapiens) (UniProt P11229); assay: Cholinergic receptor muscarinic 1 (CHRM1) small molecule agonists, cell-based qHTS assay (AID 1963589); further: nearly all actives have a fitted effect of over 35% in size
Method in brief: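 Agonist-mode qHTS in CHO cells stably carrying human muscarinic M1. Intracellular calcium is tracked by fluorescence every second after compound transfer; each compound runs at 15 concentrations in three independent runs.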

[14] = cAMP Responsive Elements (CRE) small molecule agonists, cell-based qHTS assay (AID 1963590)
Method in brief: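 Agonist mode qHTS in CRE-bla HEK 293T cells: compounds dosed from DMSO for 3 h at 37 C/5% CO2, followed by LiveBLAzer B/G FRET substrate for 2 h at room temperature.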

[15] = target: Beta-2 adrenergic receptor (Homo sapiens) (UniProt P07550); assay: Adrenergic beta2 receptor (ADRB2) small molecule antagonists, cell-based qHTS assay (AID 1963592); further: series mostly up to about 92 µM; nearly all actives have a fitted effect of over 50% in size
Method in brief: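 Cells (CHO, stable ADRB2 overexpression) incubated 18-20hr at 37C; compounds added from DMSO; agonist mix (1nM isoproterenol, 100uM IBMX, 25uM Ro-20-1724) added; 0.5hr RT; d2-cAMP and anti-cAMP-cryptate added; 1hr RT; 665/615 nm read.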

[16] = target: D(2) dopamine receptor (Homo sapiens) (UniProt P14416); assay: Dopamine D2 receptor (DRD2) small molecule antagonists, cell-based qHTS assay (AID 1963595; active means well fitted inhibition curve with a large enough effect in the signal ratio in the repeat runs, with a control signal flat; the % refers to the signal ratio)
Method in brief: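 Antagonist mode in DRD2-HEK293 cells: after compound addition with 0.1 mM Ro20-1724, cells received quinpirole (12 nM) and NKH477 (200 nM) for 30 min at room temperature; HTRF cAMP read after 1 h detection.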

[17] = target: 5-hydroxytryptamine receptor 2A (Homo sapiens) (UniProt P28223); assay: 5-hydroxytryptamine receptor 2A (HTR2A) small molecule agonists, cell-based qHTS assay (AID 1963587); further: nearly all actives have a fitted effect of over 30% in size
Method in brief: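 Kinetic calcium-flux fluorescence (2 min, 1 sec intervals) after compound addition in agonist mode. HTR2A-CHO cells were cultured 18 h, then dye-loaded 1 h at 37 C.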

[18] = cAMP Responsive Elements (CRE) small molecule antagonists, cell-based qHTS assay (AID 1963591; active means well fitted inhibition curve with a large enough effect in the signal ratio in the repeat runs, not every such curve was filed as active; the % refers to the signal ratio)
Method in brief: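 Antagonist mode: test compounds are co-incubated with the adenylyl cyclase activator NKH477 (0.25 uM final) on CRE-bla HEK293T cells for 3 h at 37 °C, followed by LiveBLAzer substrate loading.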

[19] = target: D(2) dopamine receptor (Homo sapiens) (UniProt P14416); assay: Dopamine D2 receptor (DRD2) small molecule agonists, cell-based qHTS assay (AID 1963594); further: nearly all actives have a fitted effect of over 35% in size
Method in brief: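 cAMP accumulation in DRD2-HEK293 cells measured by HTRF after 1 h detection; compounds added 10 min before NKH477 (200nM […]) forskolin-analogue stimulation, 30 min at room temperature, with Ro20-1724 present at 0.1 mM final.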

[20] = target: Beta-2 adrenergic receptor (Homo sapiens) (UniProt P07550); assay: Adrenergic beta2 receptor (ADRB2) small molecule agonists, cell-based qHTS assay (AID 1963593);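 further: CHO cells stably overexpressing human ADRB2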
Method in brief: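 CHO cells stably over-expressing ADRB2 were plated overnight at 37C, then dosed with compounds plus a stimulation mix containing 100uM IBMX and 25uM Ro-20-1724 for 0.5hr at room temperature. cAMP was measured by HTRF competition, 1hr.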

Measured: Potency

Chain of KiSS-1 receptor (Homo sapiens) (Q969F8 whole entry, looked up): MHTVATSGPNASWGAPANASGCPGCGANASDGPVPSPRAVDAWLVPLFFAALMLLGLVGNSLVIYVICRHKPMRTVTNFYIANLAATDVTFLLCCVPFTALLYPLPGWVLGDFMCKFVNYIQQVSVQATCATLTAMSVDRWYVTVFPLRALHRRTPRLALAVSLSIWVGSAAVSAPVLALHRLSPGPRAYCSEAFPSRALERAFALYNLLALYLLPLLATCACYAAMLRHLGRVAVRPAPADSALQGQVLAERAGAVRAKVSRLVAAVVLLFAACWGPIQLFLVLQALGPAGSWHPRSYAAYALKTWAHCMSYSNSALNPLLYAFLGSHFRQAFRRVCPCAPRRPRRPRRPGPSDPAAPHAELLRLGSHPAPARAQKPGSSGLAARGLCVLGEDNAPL
Chain of Gonadotropin-releasing hormone receptor (Homo sapiens) (P30968 whole entry, looked up): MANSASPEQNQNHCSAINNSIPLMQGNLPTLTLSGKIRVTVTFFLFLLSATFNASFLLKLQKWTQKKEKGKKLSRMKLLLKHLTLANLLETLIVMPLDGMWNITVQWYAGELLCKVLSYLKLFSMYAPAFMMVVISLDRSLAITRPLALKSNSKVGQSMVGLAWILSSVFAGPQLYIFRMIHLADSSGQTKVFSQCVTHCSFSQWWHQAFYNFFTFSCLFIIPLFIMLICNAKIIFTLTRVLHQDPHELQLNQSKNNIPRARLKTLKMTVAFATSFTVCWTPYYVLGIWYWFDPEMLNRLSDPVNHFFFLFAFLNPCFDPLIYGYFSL
Chain of Muscarinic acetylcholine receptor M1 (Homo sapiens) (P11229 whole entry, looked up): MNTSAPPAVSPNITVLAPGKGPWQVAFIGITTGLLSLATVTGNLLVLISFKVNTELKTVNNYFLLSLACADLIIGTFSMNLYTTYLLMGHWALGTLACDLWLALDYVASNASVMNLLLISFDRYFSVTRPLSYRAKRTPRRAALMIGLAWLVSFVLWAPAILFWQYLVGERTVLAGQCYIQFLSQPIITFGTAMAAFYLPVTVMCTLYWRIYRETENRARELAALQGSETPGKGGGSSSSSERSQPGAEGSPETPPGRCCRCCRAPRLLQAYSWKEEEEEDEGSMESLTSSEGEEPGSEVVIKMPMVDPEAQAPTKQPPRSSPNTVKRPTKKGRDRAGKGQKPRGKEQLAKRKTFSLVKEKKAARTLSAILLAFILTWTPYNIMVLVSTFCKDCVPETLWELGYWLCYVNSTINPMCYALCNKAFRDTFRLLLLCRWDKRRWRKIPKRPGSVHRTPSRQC
Chain of Beta-2 adrenergic receptor (Homo sapiens) (P07550 whole entry, looked up): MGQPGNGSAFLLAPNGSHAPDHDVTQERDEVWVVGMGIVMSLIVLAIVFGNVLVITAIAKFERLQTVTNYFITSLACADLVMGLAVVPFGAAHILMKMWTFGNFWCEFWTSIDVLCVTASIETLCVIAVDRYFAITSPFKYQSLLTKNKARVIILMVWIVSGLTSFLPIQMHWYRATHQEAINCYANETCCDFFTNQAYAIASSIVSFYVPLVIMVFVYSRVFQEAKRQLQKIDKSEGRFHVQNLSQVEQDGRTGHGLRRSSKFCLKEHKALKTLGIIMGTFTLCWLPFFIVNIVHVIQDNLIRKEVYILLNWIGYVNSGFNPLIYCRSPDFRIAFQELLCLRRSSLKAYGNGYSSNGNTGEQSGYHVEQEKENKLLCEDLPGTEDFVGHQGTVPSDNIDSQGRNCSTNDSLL
Chain of 5-hydroxytryptamine receptor 2A (Homo sapiens) (P28223 whole entry, looked up): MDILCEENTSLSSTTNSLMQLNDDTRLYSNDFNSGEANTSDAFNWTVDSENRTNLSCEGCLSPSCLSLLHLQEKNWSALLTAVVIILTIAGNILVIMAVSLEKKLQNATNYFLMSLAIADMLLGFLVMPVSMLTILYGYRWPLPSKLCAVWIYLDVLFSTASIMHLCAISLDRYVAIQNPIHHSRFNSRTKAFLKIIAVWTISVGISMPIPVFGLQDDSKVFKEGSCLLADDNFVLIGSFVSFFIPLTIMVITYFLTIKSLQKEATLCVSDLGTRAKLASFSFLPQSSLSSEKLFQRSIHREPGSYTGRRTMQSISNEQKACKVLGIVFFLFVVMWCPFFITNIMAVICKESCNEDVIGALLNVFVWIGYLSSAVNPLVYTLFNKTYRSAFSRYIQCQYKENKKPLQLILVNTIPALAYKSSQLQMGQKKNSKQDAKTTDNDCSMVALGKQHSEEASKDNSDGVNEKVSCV
Chain of D(2) dopamine receptor (Homo sapiens) (P14416 whole entry, looked up): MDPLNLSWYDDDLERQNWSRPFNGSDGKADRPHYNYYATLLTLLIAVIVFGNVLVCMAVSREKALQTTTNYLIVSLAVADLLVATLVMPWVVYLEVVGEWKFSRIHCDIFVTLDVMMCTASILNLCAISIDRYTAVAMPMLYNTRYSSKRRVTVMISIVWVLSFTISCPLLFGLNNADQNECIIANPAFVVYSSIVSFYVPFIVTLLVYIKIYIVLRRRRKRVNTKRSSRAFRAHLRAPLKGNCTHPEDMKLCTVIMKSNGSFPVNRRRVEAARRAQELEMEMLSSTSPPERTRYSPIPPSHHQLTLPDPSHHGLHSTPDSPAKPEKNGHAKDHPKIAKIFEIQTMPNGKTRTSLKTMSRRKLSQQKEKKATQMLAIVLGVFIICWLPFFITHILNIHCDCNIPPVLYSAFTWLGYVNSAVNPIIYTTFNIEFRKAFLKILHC

CCOC(C(=O)OCCN(C)C)(c1ccccc1)c1ccccc1
active: [12] 2.31 µM
not listed: [17] | [18] | [19] | [20]
inactive: all other assays above

Cc1nnc(-c2ccccc2)c(=O)n1N
not listed: [8] | [11] | [20]
inactive: all other assays above

O=S(=O)(O)C(F)(F)C(F)(F)C(F)(F)C(F)(F)F
active: [2] 72.7 µM
not listed: [7] | [8] | [9] | [10] | [14] | [18] | [19] | [20]
inactive: all other assays above

CC1C(=O)C[C@]2(C(C)C)C[C@H]12 (stereo not given in full)
not listed: [6] | [10] | [18] | [19] | [20]
inactive: all other assays above

Brc1cccc(-c2ccccc2)c1
not listed: [6] | [10] | [14]
inactive: all other assays above

O=C(O)C(Br)(Br)Br
not listed: [6] | [10] | [20]
inactive: all other assays above

Cc1ccn2nc(S(=O)(=O)Nc3c(F)cccc3F)nc2n1
not listed: [6] | [10] | [20]
inactive: all other assays above

C[C@@H](N)[C@@H](O)c1ccccc1
not listed: [6] | [10] | [19]
inactive: all other assays above

ClCCCCBr
not listed: [6] | [10] | [16]
inactive: all other assays above
